Results: the supplement of paper PMC4022240
± gives the standard deviation.

What was measured:
Experiment in all cases: peptide microarray binding signal (635 nm), min-max normalized on array (fraction of array maximum); higher = stronger binding
Conditions in all cases: peptide region: H3 1-13
[1] = molecular target: T1, HaloTag-ATRX ADD domain (163-292)
T1 chain: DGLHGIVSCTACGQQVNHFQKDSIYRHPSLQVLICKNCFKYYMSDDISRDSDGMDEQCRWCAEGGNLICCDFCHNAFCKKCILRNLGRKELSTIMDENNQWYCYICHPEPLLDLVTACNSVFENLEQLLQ
Method: (§1)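 Histone 13-mer peptides were synthesized as cellulose conjugates with a C-terminal 20-atom PEG linker and printed in triplicate on nitrocellulose. The sequence given is the unmodified backbone; PTMs (Kme1/2/3, Kac, Sph/Tph, Rme/Rme2a/Rme2s, Rcit) are listed in the label and the 'peptide modifications' condition. Slides were probed at 4 °C for 1 h with biotin-labelled (HQ)5-HaloTag reader fusions (ATRX-ADD, ING2-PHD) then streptavidin-Alexa647, or with rabbit histone antibodies then anti-rabbit Alexa647. The mean 635 nm signal of the triplicate spots was scaled 0-1 between the lowest and highest values on each array.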

[2] = molecular target: HaloTag-ING2 PHD (mouse Ing2 200-280)
Method: as §1

[3] = molecular target: anti-H3K4me3 antibody ab8580
Method: as §1

[4] = molecular target: anti-H3K9me3 antibody ab8898
Method: as §1

[5] = peptide modifications: H3K4me2 H3K9me1, binder concentration: 1:2,000 dilution
[6] = peptide modifications: H3K4me2 H3K9me1, binder concentration: 1:10,000 dilution
[7] = peptide modifications: H3K4me2, binder concentration: 1:2,000 dilution
[8] = peptide modifications: H3K4me2, binder concentration: 1:10,000 dilution
[9] = peptide modifications: H3K4me3 H3K9me1, binder concentration: 1:2,000 dilution
[10] = peptide modifications: H3K4me3 H3K9me1, binder concentration: 1:10,000 dilution
[11] = peptide modifications: H3K4me1 H3T6ph, binder concentration: 1:2,000 dilution
[12] = peptide modifications: H3K4me1 H3T6ph, binder concentration: 1:10,000 dilution
[13] = peptide modifications: H3K4me3 H3K9ac, binder concentration: 1:2,000 dilution
[14] = peptide modifications: H3K4me3 H3K9ac, binder concentration: 1:10,000 dilution

B1: H3 1-13 A R T Kme2 Q T A R Kme S T G G (peptide)
chain: ARTKQTARKSTGG
- peptide microarray binding signal ([1]; peptide modifications: H3K4me2 H3K9me1, binder concentration: 50 nM): 0.0128 ± 0.00075
- peptide microarray binding signal ([1]; peptide modifications: H3K4me2 H3K9me1, binder concentration: 500 nM): 0.0286 ± 0.0013
- peptide microarray binding signal ([2]; peptide modifications: H3K4me2 H3K9me1, binder concentration: 10 nM): 0.656 ± 0.061
- peptide microarray binding signal ([2]; peptide modifications: H3K4me2 H3K9me1, binder concentration: 100 nM): 0.43 ± 0.13
- peptide microarray binding signal [3, 5]: 0.365 ± 0.067
- peptide microarray binding signal [3, 6]: 0.152 ± 0.018
- peptide microarray binding signal [4, 5]: 0.00797 ± 0.0012
- peptide microarray binding signal [4, 6]: 0.00398 ± 0.00019

B2: H3 1-13 A R T Kme2 Q T A R K S T G G (peptide)
chain: ARTKQTARKSTGG
- peptide microarray binding signal ([1]; peptide modifications: H3K4me2, binder concentration: 50 nM): 0.00564 ± 0.00013
- peptide microarray binding signal ([1]; peptide modifications: H3K4me2, binder concentration: 500 nM): 0.0118 ± 0.00057
- peptide microarray binding signal ([2]; peptide modifications: H3K4me2, binder concentration: 10 nM): 0.0623 ± 0.0073
- peptide microarray binding signal ([2]; peptide modifications: H3K4me2, binder concentration: 100 nM): 0.0581 ± 0.0074
- peptide microarray binding signal [3, 7]: 0.03 ± 0.01
- peptide microarray binding signal [3, 8]: 0.0164 ± 0.0011
- peptide microarray binding signal [4, 7]: 0.00156 ± 0.00023
- peptide microarray binding signal [4, 8]: 0.00115 ± 2e-05

B3: H3 1-13 A R T Kme3 Q T A R Kme S T G G (peptide)
chain: ARTKQTARKSTGG
- peptide microarray binding signal ([1]; peptide modifications: H3K4me3 H3K9me1, binder concentration: 50 nM): 0.0117 ± 0.0004
- peptide microarray binding signal ([1]; peptide modifications: H3K4me3 H3K9me1, binder concentration: 500 nM): 0.025 ± 0.0009
- peptide microarray binding signal ([2]; peptide modifications: H3K4me3 H3K9me1, binder concentration: 10 nM): 0.411 ± 0.074
- peptide microarray binding signal ([2]; peptide modifications: H3K4me3 H3K9me1, binder concentration: 100 nM): 0.338 ± 0.07
- peptide microarray binding signal [3, 9]: 0.484 ± 0.13
- peptide microarray binding signal [3, 10]: 0.592 ± 0.25
- peptide microarray binding signal [4, 9]: 0.108 ± 0.018
- peptide microarray binding signal [4, 10]: 0.0413 ± 0.0047

B4: H3 1-13 A R T Kme Q Tph A R K S T G G (peptide)
chain: ARTKQTARKSTGG
- peptide microarray binding signal ([1]; peptide modifications: H3K4me1 H3T6ph, binder concentration: 50 nM): 0.00661 ± 0.00014
- peptide microarray binding signal ([1]; peptide modifications: H3K4me1 H3T6ph, binder concentration: 500 nM): 0.0257 ± 0.00052
- peptide microarray binding signal ([2]; peptide modifications: H3K4me1 H3T6ph, binder concentration: 10 nM): 0.087 ± 0.04
- peptide microarray binding signal ([2]; peptide modifications: H3K4me1 H3T6ph, binder concentration: 100 nM): 0.211 ± 0.02
- peptide microarray binding signal [3, 11]: 0.00296 ± 0.00042
- peptide microarray binding signal [3, 12]: 0.00194 ± 0.00011
- peptide microarray binding signal [4, 11]: 0.00414 ± 0.00036
- peptide microarray binding signal [4, 12]: 0.00259 ± 0.00028

B5: H3 1-13 A R T Kme3 Q T A R Kac S T G G (peptide)
chain: ARTKQTARKSTGG
- peptide microarray binding signal ([1]; peptide modifications: H3K4me3 H3K9ac, binder concentration: 50 nM): 0.00768 ± 0.00092
- peptide microarray binding signal ([1]; peptide modifications: H3K4me3 H3K9ac, binder concentration: 500 nM): 0.00948 ± 0.00033
- peptide microarray binding signal ([2]; peptide modifications: H3K4me3 H3K9ac, binder concentration: 10 nM): 0.216 ± 0.039
- peptide microarray binding signal ([2]; peptide modifications: H3K4me3 H3K9ac, binder concentration: 100 nM): 0.199 ± 0.014
- peptide microarray binding signal [3, 13]: 0.289 ± 0.062
- peptide microarray binding signal [3, 14]: 0.621 ± 0.31
- peptide microarray binding signal [4, 13]: 0.0528 ± 0.047
- peptide microarray binding signal [4, 14]: 0.0162 ± 0.0043
